Source: PubChem
Sampled rows, rich in hits. Any-hit rate of the full collection: about 7.5%.
Vaccinia mCherry = qHTS for Stage-Specific Inhibitors of Vaccinia Orthopoxvirus: mCherry Reporter Primary qHTS; Vaccinia virus mCherry reporter infection, fluorescence; Potency, µM (doses to about 36.5 µM), inactives show at the top dose activity change, negative = inhibition, usual class: inhibitors; 0.63% of 310,000 active; calls by dose curve; tested in A549 cells; note: potency is the fitted concentration of half-maximal effect; nearly all actives have a fitted effect of over 35% in size
FMDV inh = High Throughput Screening for Foot and Mouth Disease Virus Antivirals; FMDV antiviral cell-based qHTS; Potency, µM (highest dose often 57.9 µM), without a hit: top-dose activity change, negative = inhibition, usual class: inhibitors; 1.2% of 410,000 active; AID 1159524, 2015; calls by dose curve; tested in HEK293T cells; note: read-out not given here; potency is the fitted concentration of half-maximal effect; nearly all actives have a fitted effect of over 45% in size
HCV inhibitor = qHTS Assay for Inhibitors of Hepatitis C Virus (HCV); Huh7.5.1 HCVcc-Cre infection, luciferase reporter, 44 h; Potency, µM (doses to about 41.8 µM), for inactives: at the highest dose activity change, negative = inhibition, usual class: inhibitors; 3.4% of 340,000 active; note: potency is the fitted concentration of half-maximal effect
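Luciferase read-out (15 sec integration) after a 15 min room-temperature substrate step quantifies HCVcc-Cre infection. Cells, 1,000 per well, had compound added 4 h post-plating, then virus at ~0.5 moi, and were cultured 44 h.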
HCMV antiviral = qHTS Assay for inhibitors of the human cytomegalovirus (HCMV) | HFF cells, HCMV-luciferase reporter, 72 h; stronger effect = lower value | activity change, negative = inhibition, % at 57.5 µM | 4.5% of 410,000 active; in the data active = activity change below about -60%; inconclusive = no clear call, values can overlap the other calls; inactive = above about -39%
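Steps: HFFs plated, 16 h 37C; compounds added; HCMV-luciferase added to MOI 1 PFU/cell; 72 h 37C; OneGlo reagent, 5 min room temperature; luminescence read, normalized to controls.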
Vaccinia Venus = qHTS for Stage-Specific Inhibitors of Vaccinia Orthopoxvirus: Venus Reporter Primary qHTS; Vaccinia virus Venus reporter expression, fluorescence; Potency, µM (series often up to 36.5 µM), for inactives: at the highest dose activity change, negative = inhibition, most hits filed as inhibitors; 0.46% of 330,000 active; AID 720580, 2013; calls by dose curve; tested in A549 cells; note: potency is the fitted concentration of half-maximal effect; nearly all actives have a fitted effect of over 30% in size
Giardia FBPA inh = qHTS Assay for Inhibitors of Fructose-1,6-bisphosphate Aldolase from Giardia Lamblia; A8B2U2; purified Giardia FBPA; Potency, µM (titrated, usually from 59.6 µM), for inactives: top-dose activity, negative = inhibition, usual class: inhibitors; 0.71% of 290,000 active; AID 2451, 2010; note: potency is the fitted concentration of half-maximal effect; nearly all actives have a fitted effect of over 55% in size
Target sequence (A8B2U2 whole entry, looked up): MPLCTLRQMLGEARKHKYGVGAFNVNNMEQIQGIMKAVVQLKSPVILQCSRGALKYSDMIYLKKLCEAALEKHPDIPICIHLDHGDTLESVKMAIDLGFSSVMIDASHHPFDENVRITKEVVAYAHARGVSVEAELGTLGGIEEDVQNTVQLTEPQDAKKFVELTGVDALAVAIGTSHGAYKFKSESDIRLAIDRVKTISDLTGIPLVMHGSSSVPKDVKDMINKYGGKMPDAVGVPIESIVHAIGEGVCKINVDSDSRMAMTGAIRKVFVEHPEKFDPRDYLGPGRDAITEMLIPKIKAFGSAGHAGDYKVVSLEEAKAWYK
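40 nM FBPA preincubated 10 min at RT with compound (up to 57.5 uM final), then substrate plus GAPDH/TPI/NAD/arsenate coupling and diaphorase/resazurin added. Fluorescence read after 20 min at RT, 525/598 nm.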
An asterisk follows results filed as active; i = inactive; ? = inconclusive; . = no result given; ! = not confirmed by another sample. Unless noted, calls come from the whole dose curve; as a rule, active = well fitted curve in the direction sought with a large enough effect; inconclusive = small, poorly fitted or top-dose-only effect, or another doubt; inactive = no such curve, though single readings can be large; an effect the other way counts as inactive or inconclusive. % is set by controls: 0 for no effect and ±100 for the full control effect.

SMILES	Vaccinia mCherry	FMDV inh	HCV inhibitor	HCMV antiviral	Vaccinia Venus	Giardia FBPA inh
O=C(O)Cn1cc(C(=O)C(F)(F)F)c2ccccc21	i	11%	3%	-17	-1%	5%
COc1ccc(S(=O)(=O)N(CC(=O)NCCSc2ccccc2)c2ccc(Cl)cc2)cc1	-25%	?	.	-16	-29%	.
CC(=O)Nc1ccc(C(=O)N2CCCC(n3cc(C(=O)NCC(C)C)nn3)C2)cc1 (centres undefined)	i	3%	.	.	-13%	.
S=c1[nH]cnc2scc(-c3ccccc3)c12	i	-16%	-4%	-77*	-22%	8%
O=C(N/C(=C/c1ccc(Cl)cc1)C(=O)N1CCOCC1)c1ccccc1	i	15%	33%	-78*	-11%	.
O=C(NC1CCCC1)C(c1cccnc1)N(C(=O)c1ccco1)c1ccc(F)cc1 (centres undefined)	i	-1%	17%	-9	7%	10%
OCc1ccccc1OCCCOc1cccc2cccnc12	i	19%	-8%	2	-18%	-4%
Cn1c(=O)c(NCCc2ccccc2)c2c3c(cccc31)C(=O)c1ccccc1-2	27%	0%	?	-10	i	-1%
CCn1c2ccccc2c2cc(/C=N/n3c(-c4cc(C)[nH]n4)n[nH]c3=S)ccc21	-16%	0%	?	10	-29%	-10%
COc1ccc(-c2cc(C(=O)N/N=C/c3sccc3C)c3ccccc3n2)c(OC)c1	28µM*	-8%	?	-63*	-20%	-1%
CC1(C)CC(=O)C(N=Nc2cc(Cl)c(Cl)c(Cl)c2)=C(O)C1	-18%	28%	-28%	4	?	-10%
CCCC[n+]1ccn(C2=C([O-])c3ccccc3C(=O)/C2=N\S(=O)(=O)c2ccc(Cl)cc2)c1	.	-15%	?	-73*	.	?
Cc1ccc2nc(-c3ccc(NC(=O)CCS(=O)(=O)c4ccccc4)cc3)sc2c1	-27%	?	?	-71*	-22%	2%
COc1ccc(CN(C)CC(=O)Nc2cccc(S(N)(=O)=O)c2)c(OC)c1OC	.	-21%	13%	-22	.	?
COc1ccc(NS(=O)(=O)c2ccc(C(=O)N3CCC(C)CC3)cc2)cc1	-27%	-14%	?	-66*	3%	.
Cc1noc(C)c1C(=O)N1CCCC(N2CCN(c3cccc(C(F)(F)F)c3)CC2)C1 (centres undefined)	.	5%	-13%	-2	.	2%
CCOc1cc(N(CC)CC)ccc1/C=C(/C#N)c1nc2ccccc2[nH]1	.	-24%	2.5µM*	-24	.	-9%
Nc1nc(SCC(=O)Nc2ccc([N+](=O)[O-])cc2)n[nH]1	-23%	-26%	8%	?	5%	3%
Cc1ccccc1C(=O)N1CCC(N2CCN(Cc3ccc(F)cc3)C(=O)C2=O)CC1	-10%	-11%	.	18	1%	.
Cc1ccc(S(=O)(=O)N2CCCc3cc(NC(=O)c4ccc(F)c(F)c4)ccc32)cc1	-10%	-21%	.	-18	-20%	.
CCOC(=O)N1CCC(Nc2ccc3nnc(-c4ccccc4)n3n2)CC1	-4%	?	14µM*	135	-29%	0%
Cc1cc(C)nc(Sc2ncnc(N)c2[N+](=O)[O-])n1	-4%	13µM*	22µM*	?	-6%	-9%
COc1ccc2sc(-c3ccccc3OC)c(-c3ccc(OCCN(C)C)cc3)c2c1	-20%	-4%	10µM*	4	-17%	.
O=C(O[C@H]1[C@H](Cc2ccccc2)NS(=O)(=O)[C@H]2C[C@@H]3C=C[C@]12O3)c1ccccc1Br	-13%	.	.	.	-6%	.
C=CCn1c(C)cc(C(=O)COc2ccc(N(C)S(=O)(=O)c3ccc(NC(C)=O)cc3)cc2)c1C	.	?	8.9µM*	-21	.	.
SMILES	Vaccinia mCherry	FMDV inh	HCV inhibitor	HCMV antiviral	Vaccinia Venus	Giardia FBPA inh
CCOc1ccccc1C(=O)Nc1cc(C(=O)NCC(C)C)ccc1Cl	.	.	.	.	.	1%
O=C(Nc1cc(Sc2ccccn2)cc([N+](=O)[O-])c1)c1cccc(F)c1	?	32µM*	?	-67*	?	-13%
O=[N+]([O-])c1ccc(Sc2nccn2Cc2ccccc2)cc1	-24%	.	1%	-77*	-22%	-12%
CCOc1cc(/C=C\[N+](=O)[O-])ccc1OCC(=O)N1CCOCC1	i	8.9µM*	?	-92*	-5%	-1%
O=C(Nc1cc(Cl)cc(Cl)c1)c1ccc(F)c(S(=O)(=O)N2CCCC2)c1	-19%	?	.	-23	-20%	.
O=C(CCCN1C(=O)/C(=C/c2cccs2)SC1=S)Nc1ccccc1O	?	-2%	?	-91*	-10%	-1%
N#Cc1c(N)nc2c(c1-c1cccnc1)CCCCC2	.	-26%	-16%	-62*	.	-2%
COc1ccccc1NC(=O)CN1CCN(CC(=O)Nc2ccc(OCc3ccccc3)cc2)CC1	.	?	6%	?	?	-8%
Cc1cc(C2CCCCC2)n(O)c(=O)c1	4.5µM*	-28%	?	-78*	?	15%
CCN(c1ccccc1)S(=O)(=O)c1cc(C(=O)Nc2ccc(Br)cc2)ccc1F	14µM*	18µM*	2.8µM*!	-89*	13µM*	-6%
S=C(Nc1ccccc1)Nc1ccccn1	-11%	51%	.	31	-11%	.
Cc1cc(C(=O)N2CCN(C(c3ccccc3)c3ccccc3)CC2)no1	.	?	?	-18	.	1%
CCc1nc2cc(C(=O)N[C@H]3CCCCNC3=O)cc(NC(=O)c3ccccc3OC)c2n1C	i	-20%	.	.	-13%	.
CC1CCc2c(sc3ncnc(N4CCOCC4)c23)C1 (centres undefined)	.	-28%	-26%	-65*	.	-3%
COc1ccccc1CC(=O)Nc1ccc2nc(Nc3cccc(C(F)(F)F)c3)cc(C)c2c1	?	?	.	-67*	?	.
COC(=O)c1ccc2c(=O)n(Cc3ccco3)c(SCC(=O)Nc3cc(C)on3)nc2c1	.	0%	-23%	-95*	.	7%
O=C(O)c1ccc(Cl)cc1Nc1nc2cc(Cl)ccc2o1	-1%	-1%	12%	22	2%	1%
